Drawing on ChEMBL document CHEMBL3988442, “University of Dundee, Small-Polar-MMV Screening Library” (2021), this text covers PXC50 and Percent Effect for 3 compounds.

For some of these results: Measured potencies and affinities stand elsewhere.

The target of experiment [1] is T1, Methionyl-tRNA synthetase, putative (Leishmania donovani (strain BPK282A1)) (UniProt E9BF75).
T1 sequence (whole entry): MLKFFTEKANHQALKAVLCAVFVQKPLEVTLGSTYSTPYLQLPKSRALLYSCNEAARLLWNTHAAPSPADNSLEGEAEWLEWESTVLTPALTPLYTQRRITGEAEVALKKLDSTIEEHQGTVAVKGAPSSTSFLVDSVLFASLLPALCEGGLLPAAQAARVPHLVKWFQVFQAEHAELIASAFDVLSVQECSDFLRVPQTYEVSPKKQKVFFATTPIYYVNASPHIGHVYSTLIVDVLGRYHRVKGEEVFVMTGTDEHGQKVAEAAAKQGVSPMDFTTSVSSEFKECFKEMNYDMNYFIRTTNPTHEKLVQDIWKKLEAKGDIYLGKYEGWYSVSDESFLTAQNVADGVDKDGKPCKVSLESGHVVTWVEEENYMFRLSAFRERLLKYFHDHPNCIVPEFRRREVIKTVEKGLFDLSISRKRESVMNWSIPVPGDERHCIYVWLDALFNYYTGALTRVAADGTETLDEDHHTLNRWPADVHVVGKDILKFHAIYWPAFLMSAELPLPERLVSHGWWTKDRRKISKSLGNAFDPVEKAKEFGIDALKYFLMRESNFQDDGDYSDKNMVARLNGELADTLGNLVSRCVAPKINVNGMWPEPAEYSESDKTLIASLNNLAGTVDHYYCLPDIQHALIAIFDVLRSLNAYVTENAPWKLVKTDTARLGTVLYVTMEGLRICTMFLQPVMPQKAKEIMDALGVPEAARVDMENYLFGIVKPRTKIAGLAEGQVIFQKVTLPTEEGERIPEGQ
As to the kind of experiment: Leishmania donovani Methionine tRNA synthetase (LdMetRS):v7. Dose response assay. The class given is functional. Also noted: conc 80 nM, time 150 minutes.

Experiment [2] deals with Protein translocase subunit SecA (Escherichia coli (strain K12)) (UniProt P10408). As to the kind of experiment: Assay to Identify E. coli SecA ATPase Inhibitors. Type of experiment: functional. Also noted: scale not given: direction of the effect not stated beside the values. As to conditions: 30 µM.
Experiment [3] has as its target T2, Ubiquitin-activating enzyme e1, putative (Leishmania donovani (strain BPK282A1)) (UniProt E9BSI1).
T2 sequence (whole entry): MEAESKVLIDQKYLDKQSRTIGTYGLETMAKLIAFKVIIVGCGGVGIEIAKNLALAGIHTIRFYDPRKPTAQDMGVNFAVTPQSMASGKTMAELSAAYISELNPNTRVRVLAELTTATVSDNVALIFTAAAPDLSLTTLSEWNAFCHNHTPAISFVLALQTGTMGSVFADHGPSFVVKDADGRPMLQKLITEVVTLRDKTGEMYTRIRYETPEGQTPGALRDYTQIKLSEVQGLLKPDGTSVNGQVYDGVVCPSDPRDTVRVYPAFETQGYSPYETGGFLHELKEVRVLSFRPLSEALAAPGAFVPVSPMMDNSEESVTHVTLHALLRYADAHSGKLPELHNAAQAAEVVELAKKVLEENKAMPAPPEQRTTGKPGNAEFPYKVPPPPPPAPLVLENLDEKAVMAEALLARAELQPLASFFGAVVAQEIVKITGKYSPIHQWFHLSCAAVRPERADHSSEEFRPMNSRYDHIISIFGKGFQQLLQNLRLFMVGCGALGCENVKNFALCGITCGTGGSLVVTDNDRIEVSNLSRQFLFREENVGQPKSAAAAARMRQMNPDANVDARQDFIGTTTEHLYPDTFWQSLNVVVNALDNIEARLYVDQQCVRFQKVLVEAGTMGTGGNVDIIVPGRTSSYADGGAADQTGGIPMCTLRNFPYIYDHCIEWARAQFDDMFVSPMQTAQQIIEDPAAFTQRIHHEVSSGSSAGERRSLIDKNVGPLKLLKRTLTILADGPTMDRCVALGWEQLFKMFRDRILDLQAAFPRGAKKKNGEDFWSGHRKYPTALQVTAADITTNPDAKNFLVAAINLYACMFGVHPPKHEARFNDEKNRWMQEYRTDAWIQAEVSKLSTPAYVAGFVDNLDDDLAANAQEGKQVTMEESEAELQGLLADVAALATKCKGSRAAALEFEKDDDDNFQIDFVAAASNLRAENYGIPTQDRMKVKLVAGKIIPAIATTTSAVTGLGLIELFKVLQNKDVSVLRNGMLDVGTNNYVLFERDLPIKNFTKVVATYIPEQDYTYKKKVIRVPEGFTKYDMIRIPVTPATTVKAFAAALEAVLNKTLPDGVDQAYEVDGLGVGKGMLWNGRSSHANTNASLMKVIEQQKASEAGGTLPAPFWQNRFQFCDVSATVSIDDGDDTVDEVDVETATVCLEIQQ
The experiment can be described thus: Leishmania donovani Ubiquitin Activating Enzyme (LdE1). The class given is functional. The settings on record: 30 µM. Also noted: scale not given: direction of the effect not stated beside the values.

In experiment [4] the target is Sialic acid-binding Ig-like lectin 9 (Homo sapiens) (UniProt Q9Y336). The experiment can be described thus: Hs-Siglec9 ALPHAscreen SOP 20170721. Also on record: scale not given: direction of the effect not stated beside the values. The settings on record: 10 µM. On the technique in general: In Alpha technology, singlet oxygen from a donor bead excites a nearby acceptor bead.

Experiment [5] deals with Trypanosoma cruzi. As to the kind of experiment: Trypanosoma cruzi phosphomannomutase and mannose-1-phosphate guanylyltransferase assay. As to conditions: 10 µM. Type of experiment: functional. Also noted: scale not given: direction of the effect not stated beside the values.
The target in experiment [6] is T3, Arginase-2, mitochondrial (Homo sapiens) (UniProt P78540).
T3 sequence (whole entry): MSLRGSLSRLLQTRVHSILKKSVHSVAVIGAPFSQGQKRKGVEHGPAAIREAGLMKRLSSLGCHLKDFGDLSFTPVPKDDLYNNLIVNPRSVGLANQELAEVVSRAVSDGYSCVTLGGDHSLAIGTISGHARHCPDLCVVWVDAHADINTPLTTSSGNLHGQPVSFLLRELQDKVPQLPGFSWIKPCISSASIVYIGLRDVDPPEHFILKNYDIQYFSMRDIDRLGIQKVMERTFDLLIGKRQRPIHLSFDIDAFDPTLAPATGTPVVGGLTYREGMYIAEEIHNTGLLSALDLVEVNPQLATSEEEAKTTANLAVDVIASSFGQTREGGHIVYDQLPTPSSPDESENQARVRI
The experiment can be described thus: in vitro enzyme assay to detect the production of urea directly proportional to the activity of Arginase II. Also on record: scale not given: in the data most compounds retested in dose-response had high values. Type of experiment: functional. The settings on record: 33.3 µM.

For experiment [7], the target named is T4, Proteasome subunit beta (Trypanosoma cruzi) (UniProt O96673).
T4 sequence (whole entry): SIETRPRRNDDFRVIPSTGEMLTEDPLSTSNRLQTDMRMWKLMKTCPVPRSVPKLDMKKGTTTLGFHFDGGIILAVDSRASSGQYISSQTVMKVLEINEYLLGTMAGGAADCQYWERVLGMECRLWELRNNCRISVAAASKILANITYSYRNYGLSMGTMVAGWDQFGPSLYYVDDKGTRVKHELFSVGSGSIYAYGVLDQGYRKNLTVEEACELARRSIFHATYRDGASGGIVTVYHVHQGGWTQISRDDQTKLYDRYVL
As to the kind of experiment: Trypanosoma cruzi proteasome chymotrypsin-like activity (TcProtChymo) assay. Type of experiment: functional. Also on record: scale not given: in the data most compounds retested in dose-response had high values. The settings on record: 9.37 µM.

For experiment [8], the species on record is Homo sapiens. As to the kind of experiment: To identify inhibition of the IFN signalling (Jak-Stat) pathway via expression of an eGFP reporter gene under the control of an IFN-stimulated response element (ISRE) containing MxA promoter. Type of experiment: functional. Also on record: scale not given: direction of the effect not stated beside the values. The settings on record: 30 µM. Background: In a reporter assay the amount or activity of a reporter protein is the signal.

In experiment [9] the target is T5, Tyrosyl-tRNA synthetase, putative (Trypanosoma cruzi (strain CL Brener)) (UniProt Q4DSP6).
T5 sequence (whole entry): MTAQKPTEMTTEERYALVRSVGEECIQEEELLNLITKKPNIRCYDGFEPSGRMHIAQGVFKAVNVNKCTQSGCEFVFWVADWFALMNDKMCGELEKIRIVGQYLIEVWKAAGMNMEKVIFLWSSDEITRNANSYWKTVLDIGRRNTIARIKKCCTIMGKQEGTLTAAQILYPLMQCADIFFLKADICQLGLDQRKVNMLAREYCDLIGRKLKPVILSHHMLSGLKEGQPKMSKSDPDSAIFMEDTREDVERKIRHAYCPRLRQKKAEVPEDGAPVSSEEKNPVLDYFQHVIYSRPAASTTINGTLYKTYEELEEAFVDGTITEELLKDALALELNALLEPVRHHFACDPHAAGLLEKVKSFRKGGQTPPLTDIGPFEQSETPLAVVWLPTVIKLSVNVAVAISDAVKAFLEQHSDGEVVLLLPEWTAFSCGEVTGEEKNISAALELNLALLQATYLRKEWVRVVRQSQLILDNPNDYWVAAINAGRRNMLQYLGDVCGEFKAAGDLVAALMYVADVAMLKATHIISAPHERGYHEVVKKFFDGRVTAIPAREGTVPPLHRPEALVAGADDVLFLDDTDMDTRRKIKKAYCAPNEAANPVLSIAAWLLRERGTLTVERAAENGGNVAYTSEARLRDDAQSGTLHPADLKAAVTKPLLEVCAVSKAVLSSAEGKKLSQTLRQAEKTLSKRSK
As to the kind of experiment: Trypanosoma cruzi tyrosyl tRNA synthetase (TcYRS) _High Tyrosine SOP. The class given is functional. Also on record: scale not given: in the data most compounds retested in dose-response had high values. As to conditions: 30 µM.

Experiment [10] concerns the target T5, Tyrosyl-tRNA synthetase, putative (Trypanosoma cruzi (strain CL Brener)). The experiment can be described thus: Trypanosoma cruzi tyrosyl tRNA synthetase (TcYRS) SOP. Also noted: scale not given: direction of the effect not stated beside the values. As to conditions: 30 µM. Type of experiment: functional.
Experiment [11] addresses Chromo domain-containing protein 1 (Saccharomyces cerevisiae (strain ATCC 204508 / S288c) (Baker's yeast)) (UniProt P32657). The experiment can be described thus: ScCHD-1 Enzyme Inhibition Assay. The class given is functional. Also noted: scale not given: in the data most compounds retested in dose-response had high values. As to conditions: 30 µM.
Experiment [12] deals with AMP-activated protein kinase, AMPK (Homo sapiens) (UniProt P54646+O43741+P54619+Q9UGJ0+Q9Y478+Q13131+Q9UGI9). As to the kind of experiment: AMP-dependent Kinase enzyme assay. An in vitro enzyme assay that detects ADP turnover that is directly proportional to AMPK activity. This uses naive AMPK that is activated during the assay with MK-8722. Type of experiment: functional. Also noted: scale not given: direction of the effect not stated beside the values. As to conditions: 30 µM.

Chain of Sialic acid-binding Ig-like lectin 9 (Homo sapiens) (Q9Y336 whole entry): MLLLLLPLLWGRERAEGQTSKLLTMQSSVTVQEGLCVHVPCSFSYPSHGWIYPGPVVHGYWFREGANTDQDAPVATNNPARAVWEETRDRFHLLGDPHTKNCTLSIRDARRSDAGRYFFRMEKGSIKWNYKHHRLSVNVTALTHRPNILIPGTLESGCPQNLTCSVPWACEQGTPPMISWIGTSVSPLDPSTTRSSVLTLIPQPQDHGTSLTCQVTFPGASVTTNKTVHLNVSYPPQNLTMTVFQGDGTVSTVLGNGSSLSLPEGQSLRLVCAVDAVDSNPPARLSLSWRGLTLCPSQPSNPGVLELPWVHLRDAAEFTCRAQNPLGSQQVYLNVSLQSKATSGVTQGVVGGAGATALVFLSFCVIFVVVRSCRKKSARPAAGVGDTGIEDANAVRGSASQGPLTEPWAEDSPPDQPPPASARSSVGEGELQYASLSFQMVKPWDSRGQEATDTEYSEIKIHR
Chain of Chromo domain-containing protein 1 (Saccharomyces cerevisiae (strain ATCC 204508 / S288c) (Baker's yeast)) (P32657 whole entry, the tested form may be a part): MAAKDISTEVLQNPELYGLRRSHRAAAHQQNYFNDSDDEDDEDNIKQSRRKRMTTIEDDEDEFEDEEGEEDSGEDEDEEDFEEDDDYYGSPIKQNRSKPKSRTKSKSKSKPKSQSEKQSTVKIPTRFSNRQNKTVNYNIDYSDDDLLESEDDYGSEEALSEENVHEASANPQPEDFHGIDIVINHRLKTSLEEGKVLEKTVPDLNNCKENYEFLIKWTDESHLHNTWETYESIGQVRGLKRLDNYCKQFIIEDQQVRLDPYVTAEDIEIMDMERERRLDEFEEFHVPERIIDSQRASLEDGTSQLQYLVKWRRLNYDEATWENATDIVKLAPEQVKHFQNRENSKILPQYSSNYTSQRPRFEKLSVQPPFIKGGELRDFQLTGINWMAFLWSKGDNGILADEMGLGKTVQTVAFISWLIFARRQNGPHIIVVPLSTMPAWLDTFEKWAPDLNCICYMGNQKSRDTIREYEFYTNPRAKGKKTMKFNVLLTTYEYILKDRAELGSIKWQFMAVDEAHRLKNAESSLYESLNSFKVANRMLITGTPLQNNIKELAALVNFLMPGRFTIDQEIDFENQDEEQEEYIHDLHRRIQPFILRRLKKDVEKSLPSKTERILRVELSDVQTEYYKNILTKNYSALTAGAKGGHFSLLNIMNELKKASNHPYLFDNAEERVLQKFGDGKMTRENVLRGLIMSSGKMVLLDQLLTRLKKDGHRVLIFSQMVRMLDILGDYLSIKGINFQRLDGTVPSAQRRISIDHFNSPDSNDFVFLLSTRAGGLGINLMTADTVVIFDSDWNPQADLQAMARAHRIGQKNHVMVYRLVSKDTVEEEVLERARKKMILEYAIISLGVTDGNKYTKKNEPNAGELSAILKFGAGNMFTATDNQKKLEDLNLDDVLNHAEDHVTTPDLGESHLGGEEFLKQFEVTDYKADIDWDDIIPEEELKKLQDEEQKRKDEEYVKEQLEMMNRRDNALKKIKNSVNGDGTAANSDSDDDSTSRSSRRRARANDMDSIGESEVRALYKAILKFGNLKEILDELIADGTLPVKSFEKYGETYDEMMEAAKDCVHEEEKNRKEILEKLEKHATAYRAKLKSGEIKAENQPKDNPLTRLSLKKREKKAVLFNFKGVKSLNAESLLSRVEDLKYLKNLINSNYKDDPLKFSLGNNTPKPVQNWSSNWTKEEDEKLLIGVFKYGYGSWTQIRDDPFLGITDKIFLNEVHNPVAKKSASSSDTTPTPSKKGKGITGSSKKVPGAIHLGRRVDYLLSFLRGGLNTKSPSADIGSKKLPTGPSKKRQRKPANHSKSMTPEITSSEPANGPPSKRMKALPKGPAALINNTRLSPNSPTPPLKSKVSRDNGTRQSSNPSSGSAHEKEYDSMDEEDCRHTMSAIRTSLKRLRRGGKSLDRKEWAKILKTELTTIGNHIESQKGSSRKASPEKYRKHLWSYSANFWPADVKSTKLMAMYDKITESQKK
Chain of Protein translocase subunit SecA (Escherichia coli (strain K12)) (P10408 whole entry): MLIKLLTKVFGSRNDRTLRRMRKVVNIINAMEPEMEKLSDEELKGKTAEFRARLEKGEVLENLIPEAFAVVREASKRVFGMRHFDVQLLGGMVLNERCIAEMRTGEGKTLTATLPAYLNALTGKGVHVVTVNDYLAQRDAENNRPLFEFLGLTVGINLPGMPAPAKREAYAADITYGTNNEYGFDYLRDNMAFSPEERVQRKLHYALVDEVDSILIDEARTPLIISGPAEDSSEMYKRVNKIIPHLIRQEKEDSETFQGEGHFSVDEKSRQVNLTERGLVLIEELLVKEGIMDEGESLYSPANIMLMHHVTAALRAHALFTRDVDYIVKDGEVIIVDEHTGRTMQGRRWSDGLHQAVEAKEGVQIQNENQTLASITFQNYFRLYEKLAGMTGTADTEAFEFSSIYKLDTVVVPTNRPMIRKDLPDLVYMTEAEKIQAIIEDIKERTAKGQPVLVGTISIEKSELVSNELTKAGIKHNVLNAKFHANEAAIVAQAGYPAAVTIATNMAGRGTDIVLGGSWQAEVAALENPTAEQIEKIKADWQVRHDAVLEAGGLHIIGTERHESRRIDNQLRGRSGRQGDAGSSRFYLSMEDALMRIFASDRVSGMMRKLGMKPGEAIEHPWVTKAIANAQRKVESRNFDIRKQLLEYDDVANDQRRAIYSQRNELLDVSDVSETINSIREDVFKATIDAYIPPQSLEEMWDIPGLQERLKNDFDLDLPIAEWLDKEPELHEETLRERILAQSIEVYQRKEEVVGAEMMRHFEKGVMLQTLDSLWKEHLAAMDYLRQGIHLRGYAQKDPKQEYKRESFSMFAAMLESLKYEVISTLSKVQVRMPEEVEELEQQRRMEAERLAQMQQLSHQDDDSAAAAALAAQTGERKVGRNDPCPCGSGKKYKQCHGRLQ

For the compound `O=C(NC1CC1)c1ccc2ccc(N3CCN(CC4CC4)CC3)n2c1`, the PXC50 is 4.49 in [1] (BOTTOM 0.467703885, HILLSLOPE 1.411799655, MAX_EFFECT 58.90736342, TOP 70.88537837); 4.18 in experiment [1] (BOTTOM 3.025092892, HILLSLOPE 1.100251625, MAX_EFFECT 63.9084507, TOP 101.8817942); 4.72 in experiment [1] (BOTTOM 3.903834548, HILLSLOPE 2.10176548, MAX_EFFECT 63.76811594, TOP 66.05792102); 4.45 in experiment [1] (BOTTOM -3.956247574, HILLSLOPE 1.036561065, MAX_EFFECT 73.83512545, TOP 100.0); 4.22 in [1] (BOTTOM -4.174046537, HILLSLOPE 0.97706716, MAX_EFFECT 63.03630363, TOP 100.0). Further, the Percent Effect in experiment [2] is 0.138%; in [3], 9.09%; in experiment [4], 0.503%; in experiment [5], 7.69%; in experiment [6], -1.37%; in experiment [7] it was 9.19%. The Percent Effect in experiment [8] was -15.1%; in experiment [9], 45.4%; in experiment [10], 22.5%; in [11], -3.97%.
`O=C(c1ccc2[nH]ccc2c1)N1CCn2cnc(COCC3CC3)c2C1`: the PXC50 in experiment [1] (BOTTOM 5.122464756, HILLSLOPE 1.784249951, MAX_EFFECT 79.5379538, TOP 100.0) is 4.27; in [1] (BOTTOM 5.453463465, HILLSLOPE 1.390916791, MAX_EFFECT 57.24637681, TOP 100.0) it was 4.07; in experiment [1] (MAX_EFFECT 37.27598566), less than 4. Further, the Percent Effect was 1.11% in [2]; 7.79% in experiment [3]; 5.2% in experiment [12]; -2.14% in experiment [4]; -2.66% in experiment [5]; 13.6% in [6]. Moreover, the Percent Effect was 17.4% in experiment [7]; 5.61% in [8]; 26.5% in experiment [9]; 37.2% in experiment [10]; -6.46% in experiment [11].
Consider `CC(C)c1nc2c(n1C)CCN(Cc1nc(-c3cccnc3)no1)C2`, for which the PXC50 was 4.04 in [1] (BOTTOM 2.671185226, HILLSLOPE 0.615272847, MAX_EFFECT 58.33333333, TOP 100.0); less than 4 in experiment [1] (MAX_EFFECT 45.45454545); less than 4 in [1] (MAX_EFFECT 45.58058925); less than 4 in experiment [1] (MAX_EFFECT 47.65100671); less than 4 in experiment [1] (MAX_EFFECT 48.17658349).
